Experimental data as given in PubChem BioAssay (NCI).
About 83,000 compounds went through this panel and 20% of them were active in at least one assay; those are over-represented in the sample as a whole.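 Interpretation: 100, growth as untreated; towards 0, rising growth inhibition; 0, no net growth; 0 to -100, cell death. Compounds scoring below 10 were considered active.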 The source made the active and inactive calls.

How the values were obtained:
Test in all cases: NCI-60 one-dose screen, 48 h (100 = growth as untreated, 0 = no growth, -100 = all killed)
Settings in all cases: 10 µM unless noted
RPMI-8226 leukemia = tested on: RPMI-8226 leukemia
OVCAR-8 ovarian = tested on: OVCAR-8 ovarian
OVCAR-5 ovarian = tested on: OVCAR-5 ovarian
OVCAR-4 ovarian = tested on: OVCAR-4 ovarian
SK-OV-3 ovarian = tested on: SK-OV-3 ovarian
IGROV1 ovarian = tested on: IGROV1 ovarian
OVCAR-3 ovarian = tested on: OVCAR-3 ovarian
HS 578T breast = tested on: HS 578T breast
NCI/ADR-RES ovarian = tested on: NCI/ADR-RES ovarian
BT-549 breast = tested on: BT-549 breast
MDA-MB-435 melanoma = tested on: MDA-MB-435 melanoma
SW-620 colon = tested on: SW-620 colon
MCF7 breast = tested on: MCF7 breast
HCT-116 colon = tested on: HCT-116 colon
HCC-2998 colon = tested on: HCC-2998 colon
KM12 colon = tested on: KM12 colon

Measured: growth

CS(=O)(=O)c1ccc(-c2[nH]c3ccc(F)cc3c2/C=N/O)cc1
inactive: RPMI-8226 leukemia 90.4% | OVCAR-8 ovarian 90.3% | OVCAR-5 ovarian 91.4% | OVCAR-4 ovarian 97.1% | SK-OV-3 ovarian 69.8% | IGROV1 ovarian 89.9% | OVCAR-3 ovarian 99.8% | HS 578T breast 92.2% | NCI/ADR-RES ovarian 107% | BT-549 breast 91% | MDA-MB-435 melanoma 99.6% | SW-620 colon 110% | MCF7 breast 82.9% | HCT-116 colon 87.9% | HCC-2998 colon 110% | KM12 colon 101%

Cc1ccc(S(=O)(=O)Nc2sccc2-c2nc(-c3ccccc3)no2)cc1
inactive: RPMI-8226 leukemia 84.2% | OVCAR-8 ovarian 89.4% | OVCAR-5 ovarian 85.8% | OVCAR-4 ovarian 95.1% | SK-OV-3 ovarian 89.1% | IGROV1 ovarian 87.9% | OVCAR-3 ovarian 92.2% | HS 578T breast 97% | NCI/ADR-RES ovarian 99.2% | BT-549 breast 92.5% | MDA-MB-435 melanoma 95.6% | SW-620 colon 97% | MCF7 breast 93.1% | HCT-116 colon 85.9% | HCC-2998 colon 97.8% | KM12 colon 90.1%

CS(=O)(=O)c1ccc(N/N=C/c2c(-c3ccc(S(C)(=O)=O)cc3)[nH]c3ccc(F)cc23)cc1
inactive: OVCAR-8 ovarian 26.1% | OVCAR-5 ovarian 75.1% | OVCAR-4 ovarian 40.2% | SK-OV-3 ovarian 54.6% | IGROV1 ovarian 35.4% | OVCAR-3 ovarian 41.7% | NCI/ADR-RES ovarian 91.5% | BT-549 breast 23.9% | MDA-MB-435 melanoma 40.3% | SW-620 colon 59.7% | MCF7 breast 18.9% | HCT-116 colon 27.1% | HCC-2998 colon 52.3% | KM12 colon 29.2%
active: RPMI-8226 leukemia -41.7% | HS 578T breast 5.71%

Clc1ccc2c(NCCCN3CCN(c4nc(-n5ccnc5)nc5ccccc45)CC3)ccnc2c1
inactive: OVCAR-8 ovarian 84.2% | OVCAR-5 ovarian 120% | OVCAR-4 ovarian 64.9% | SK-OV-3 ovarian 109% | IGROV1 ovarian 86.5% | OVCAR-3 ovarian 90.5% | HS 578T breast 85.5% | NCI/ADR-RES ovarian 90.7% | BT-549 breast 67.6% | MDA-MB-435 melanoma 71.2% | HCT-116 colon 72.8% | HCC-2998 colon 95.7% | KM12 colon 87.8%
active: RPMI-8226 leukemia -48.6% | SW-620 colon -52.9% | MCF7 breast -29.3%

COc1ccc(Oc2nc(Nc3ccc(N4CCCCC4)nc3)ncc2NC(=O)c2cc(OC)cc(OC)c2)cc1
active: OVCAR-3 ovarian 6.75% | MDA-MB-435 melanoma -30.6% | MCF7 breast 9.76%
inactive: RPMI-8226 leukemia 24.4% | OVCAR-8 ovarian 57% | OVCAR-5 ovarian 76.7% | OVCAR-4 ovarian 56.7% | SK-OV-3 ovarian 57.6% | IGROV1 ovarian 58.3% | HS 578T breast 44.6% | NCI/ADR-RES ovarian 26.1% | BT-549 breast 56.5% | SW-620 colon 30.6% | HCT-116 colon 18.8% | HCC-2998 colon 65.8% | KM12 colon 20.2%

O=c1[nH]c(NCc2nnnn2-c2ccc(Br)cc2)nc2sc3c(c12)CCCC3
inactive: RPMI-8226 leukemia 87.3% | OVCAR-8 ovarian 81.4% | OVCAR-5 ovarian 100% | OVCAR-4 ovarian 95.2% | SK-OV-3 ovarian 90.6% | IGROV1 ovarian 104% | OVCAR-3 ovarian 97.8% | HS 578T breast 100% | NCI/ADR-RES ovarian 103% | BT-549 breast 104% | MDA-MB-435 melanoma 97.4% | SW-620 colon 93.7% | MCF7 breast 92% | HCT-116 colon 81.2% | HCC-2998 colon 110% | KM12 colon 96.1%

CCN(CC)N=Nc1nn(C(=O)Nc2ccc(Cc3ccccc3)cc2)c2ccc(Cl)cc12
inactive: RPMI-8226 leukemia 57.1% | OVCAR-8 ovarian 69.3% | OVCAR-5 ovarian 87.7% | OVCAR-4 ovarian 75.7% | SK-OV-3 ovarian 92.2% | IGROV1 ovarian 88% | OVCAR-3 ovarian 87.6% | HS 578T breast 91.5% | NCI/ADR-RES ovarian 82.1% | BT-549 breast 84.1% | MDA-MB-435 melanoma 43% | SW-620 colon 44.4% | MCF7 breast 40.4% | HCT-116 colon 44% | HCC-2998 colon 43.2% | KM12 colon 56.6%

O=C1N/C(=N/O)S/C1=C/c1cn(-c2ccccc2)nc1-c1ccccc1
inactive: RPMI-8226 leukemia 98.8% | OVCAR-8 ovarian 89.9% | OVCAR-5 ovarian 109% | OVCAR-4 ovarian 111% | SK-OV-3 ovarian 77.6% | IGROV1 ovarian 77.4% | OVCAR-3 ovarian 93% | HS 578T breast 83.1% | NCI/ADR-RES ovarian 99.8% | BT-549 breast 92.3% | MDA-MB-435 melanoma 106% | SW-620 colon 107% | MCF7 breast 82.2% | HCT-116 colon 82.4% | HCC-2998 colon 126% | KM12 colon 86.4%

CCCc1nc2ccccn2c1Nc1ccc(C(=O)NO)cc1
inactive: RPMI-8226 leukemia 76.3% | OVCAR-8 ovarian 78% | OVCAR-5 ovarian 93.7% | OVCAR-4 ovarian 91.1% | SK-OV-3 ovarian 80.9% | IGROV1 ovarian 111% | OVCAR-3 ovarian 99.1% | HS 578T breast 94.6% | NCI/ADR-RES ovarian 84.6% | BT-549 breast 98.1% | MDA-MB-435 melanoma 90.2% | SW-620 colon 86.3% | MCF7 breast 79.6% | HCT-116 colon 85.4% | HCC-2998 colon 91.4% | KM12 colon 97.1%

COc1ccc(/C=C(\C#N)n2nnc3cc(F)c(F)cc32)c(OC)c1OC
inactive: RPMI-8226 leukemia 41.6% | OVCAR-8 ovarian 67.6% | OVCAR-5 ovarian 98% | OVCAR-4 ovarian 60.6% | SK-OV-3 ovarian 88.6% | IGROV1 ovarian 68.8% | OVCAR-3 ovarian 58.2% | HS 578T breast 66.2% | NCI/ADR-RES ovarian 72.7% | BT-549 breast 70.9% | MDA-MB-435 melanoma 45.7% | SW-620 colon 62% | MCF7 breast 27.2% | HCT-116 colon 52.9% | HCC-2998 colon 114% | KM12 colon 67.8%

O=C(NCc1cccnc1)c1cc(-c2csc3c(=O)cc(N4CCOCC4)oc23)cc2c1OCCO2
inactive: OVCAR-8 ovarian 38% | OVCAR-5 ovarian 31.3% | OVCAR-4 ovarian 50.3% | OVCAR-3 ovarian 34.7% | NCI/ADR-RES ovarian 89.3% | BT-549 breast 54.3% | MDA-MB-435 melanoma 32.9% | SW-620 colon 46.9% | HCT-116 colon 45.2% | HCC-2998 colon 41.8% | KM12 colon 48.9%
active: RPMI-8226 leukemia 9.21% | SK-OV-3 ovarian 8.37% | IGROV1 ovarian 7.23% | HS 578T breast 8.92% | MCF7 breast 8.29%

CS(=O)(=O)c1ccc(-c2nc3cc(Cl)ccc3n2CC(=O)N/N=C/c2ccc(Cl)cc2)cc1
inactive: OVCAR-8 ovarian 43.6% | OVCAR-5 ovarian 77.4% | OVCAR-4 ovarian 60.1% | SK-OV-3 ovarian 65.8% | IGROV1 ovarian 55.6% | OVCAR-3 ovarian 46.5% | HS 578T breast 19.2% | NCI/ADR-RES ovarian 92.8% | BT-549 breast 41.8% | MDA-MB-435 melanoma 73.7% | SW-620 colon 75% | MCF7 breast 37.4% | HCT-116 colon 42.1% | HCC-2998 colon 73.5%
active: RPMI-8226 leukemia -17.2%

CCCn1nc(-c2ccccc2)c2c(-c3ccccc3)onc2c1=O
active: MDA-MB-435 melanoma 8.42%
inactive: RPMI-8226 leukemia 70.2% | OVCAR-8 ovarian 102% | OVCAR-5 ovarian 87.7% | OVCAR-4 ovarian 79.7% | SK-OV-3 ovarian 83.6% | IGROV1 ovarian 72.5% | OVCAR-3 ovarian 91.8% | HS 578T breast 67.7% | NCI/ADR-RES ovarian 68.5% | BT-549 breast 71.5% | SW-620 colon 43.5% | MCF7 breast 40.9% | HCT-116 colon 58.9% | HCC-2998 colon 85.3% | KM12 colon 60%

Cc1cc(N2CCCCC2)nc(N(CCNc2ccnc3cc(Cl)ccc23)Cc2ccccn2)n1
inactive: OVCAR-8 ovarian 52.8% | OVCAR-5 ovarian 68.2% | OVCAR-4 ovarian 41.6% | SK-OV-3 ovarian 60.5% | IGROV1 ovarian 31% | OVCAR-3 ovarian 56.8% | HS 578T breast 53.5% | NCI/ADR-RES ovarian 50.4% | BT-549 breast 64.3% | MDA-MB-435 melanoma 68.1% | SW-620 colon 45.7% | MCF7 breast 26.2% | HCT-116 colon 16.2% | HCC-2998 colon 84.6% | KM12 colon 55.2%
active: RPMI-8226 leukemia -14.7%

C=C1c2c(C)nn(-c3ccc(NC(C)=O)cc3)c2N(C)C23CC1C1(C)c4c(C)nn(-c5ccc(NC(C)=O)cc5)c4N(C)C(C)(CC12)C3 (configuration not stated)
inactive: OVCAR-8 ovarian 40.8% | OVCAR-5 ovarian 78.1% | OVCAR-4 ovarian 35% | SK-OV-3 ovarian 48.5% | IGROV1 ovarian 64.8% | OVCAR-3 ovarian 34.3% | HS 578T breast 62.6% | NCI/ADR-RES ovarian 43.4% | BT-549 breast 44% | MDA-MB-435 melanoma 30.6% | SW-620 colon 27.9% | HCT-116 colon 13.4% | HCC-2998 colon 44.7% | KM12 colon 23.6%
active: RPMI-8226 leukemia -50.5% | MCF7 breast 9.67%

Cc1cc(Cl)nc(N(CCCNc2ccnc3cc(Cl)ccc23)Cc2ccccn2)n1
inactive: OVCAR-8 ovarian 33.8% | OVCAR-5 ovarian 56% | OVCAR-4 ovarian 41.4% | SK-OV-3 ovarian 65% | IGROV1 ovarian 44.1% | OVCAR-3 ovarian 62.8% | HS 578T breast 78.6% | NCI/ADR-RES ovarian 32.2% | BT-549 breast 54% | MDA-MB-435 melanoma 52.7% | SW-620 colon 53.3% | MCF7 breast 32.9% | HCT-116 colon 14.9% | HCC-2998 colon 74.2% | KM12 colon 48%
active: RPMI-8226 leukemia 1.09%

Cn1cc(Nc2nccc(-c3ccc(N4CCCC4)c(C#N)c3)n2)cn1
active: MDA-MB-435 melanoma 0.731%
inactive: RPMI-8226 leukemia 27.1% | OVCAR-8 ovarian 47.3% | OVCAR-5 ovarian 88% | OVCAR-4 ovarian 53.7% | SK-OV-3 ovarian 18.4% | IGROV1 ovarian 25.3% | OVCAR-3 ovarian 32.1% | HS 578T breast 32.5% | NCI/ADR-RES ovarian 42.2% | BT-549 breast 37.7% | SW-620 colon 14.2% | MCF7 breast 27.3% | HCT-116 colon 11.5% | HCC-2998 colon 59.8% | KM12 colon 31.6%

COc1ccc(/C=N/NC(=O)Cn2c(-c3ccc(S(C)(=O)=O)cc3)nc3cc(Cl)ccc32)cc1
inactive: OVCAR-8 ovarian 19.7% | OVCAR-5 ovarian 36.8% | OVCAR-4 ovarian 55.5% | SK-OV-3 ovarian 12.6% | IGROV1 ovarian 33.3% | HS 578T breast 36.8% | BT-549 breast 43.1% | SW-620 colon 30.5% | MCF7 breast 17.2% | HCT-116 colon 11.8% | HCC-2998 colon 19.4% | KM12 colon 13.3%
active: RPMI-8226 leukemia 9.21% | OVCAR-3 ovarian -1.53% | NCI/ADR-RES ovarian 5.86% | MDA-MB-435 melanoma -17.8%
